# High-throughput results: PubChem, National Center for Advancing Translational Sciences (NCATS)
# DT40 TDP1 no CPT: qHTS for Inhibitors of human tyrosyl-DNA phosphodiesterase 1 (TDP1): qHTS in cells in absence of CPT. 15% of 420,000 active. DT40 Tdp1-/- hTDP1 cells, no CPT, ATP luminescence, 48 h. Potency, µM (series often up to 46.2 µM), for the others: at the highest dose activity change, negative = growth inhibition, usual class: inhibitors; further: potency means the concentration at half of the fitted maximal effect; nearly all actives have a fitted effect of over 55% in size
#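 Luminescent ATP content (CellTiter-Glo) served as the growth readout. Knockout chicken DT40 cells expressing human TDP1 were exposed to compounds without camptothecin for a minimum 48 hr at 37 °C.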
# HT1080-NT tox: kills 2HG-producing HT-1080-NT fibrosarcoma cells. Potency, µM (titrated, usually from 46.1 µM), without a hit: top-dose activity, negative = less viability, most hits filed as cytotoxic. HT-1080-NT fibrosarcoma viability, CellTiter-Glo ATP luminescence, 48 h. 1.6% of 360,000 active;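 further: NT is the 2HG producing partner of a matched IDH1 knockdown line; potency means the concentration at half of the fitted maximal effect; 0% = DMSO-treated cells and -100% = media-only wells without cells; nearly all actives have a fitted effect of over 55% in size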
#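 Luminescent CellTiter-Glo readout after 48 hours of compound exposure at 37 degrees C defined viability of HT-1080-NT cells. Activity was normalized to DMSO wells and cell-free media wells; concentration-response curves were fitted and assigned curve classes.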
# ELG1 DNA repair: ELG1-dependent DNA repair inhibition; 2.3% of 330,000 active; Potency, µM (series often up to 46.1 µM), without a hit: at the top dose activity change, negative = inhibition, actives largely listed as inhibitors; HEK293T ELG1-luciferase reporter, luminescence, 16 h; DNA damage induced by 5-fluorouridine; further: potency means the concentration at half of the fitted maximal effect; nearly all actives have a fitted effect of over 55% in size
#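 Cells (2,000 per well) received 5-fluorouridine plus test compound or DMSO and were incubated 16 hr at 37 °C, 5% CO2. Luciferase activity was read by luminescence 30 min after ONE-Glo addition; signal suppression marked inhibition of damage-induced ELG1 function.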
# TDP1 cell CPT: growth inhibition of DT40 Tdp1-/-;hTDP1 cells with camptothecin (screen for TDP1 inhibitors). Potency, µM (top dose mostly 46.2 µM), for the others: at the highest dose activity change, negative = growth inhibition, hits mostly inhibitors. AID 686979. 12% of 420,000 active. chicken DT40 Tdp1-/-;hTDP1 cells + 20 nM CPT, ATP luminescence, 48 h; further: potency means the concentration at half of the fitted maximal effect; nearly all actives have a fitted effect of over 55% in size
#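 Chicken DT40 Tdp1-/- cells complemented with human TDP1, 400 cells/well, exposed to compounds plus 20 nM camptothecin for at least 48 h at 37 C; viability read as ATP content by CellTiter-Glo luminescence.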
# HT1080 IDH1KD tx: toxicity to HT-1080 IDH1 knockdown cells (counter line); HT-1080 IDH1 knockdown viability, ATP luminescence, 48 h; Potency, µM (titrated, usually from 46.1 µM), for the others: top-dose activity, negative = toxicity, most hits filed as cytotoxic; 2% of 360,000 active;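 further: potency means the concentration at half of the fitted maximal effect; 0% = DMSO wells and -100% = cell-free medium wells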
#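 Assay cells: HT-1080 with IDH1 knockdown, 750 per well, RPMI/5% FBS. Exposure: 48 h at 37 °C following 2 h pre-incubation. Read: CellTiter-Glo luminescence; fitted concentration-response, curve class assigned.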
# IL1B secr inh: inhibitors of inflammasome signaling (IL-1 beta secretion); THP-1 LPS/ATP IL-1B secretion, AlphaLISA, 16 h; hits give low values; activity change, % at 57.5 µM; 4.7% of 360,000 active; AID 743279; in the data active means activity change below about -50%; inconclusive means mostly about -30% to -49%
#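 Secreted IL-1B measured by AlphaLISA bead assay after 16 h compound exposure of THP-1 cells; compounds (final up to 57.5 uM) added 1 h before LPS (250 ng/mL) and ATP (1.25 mM) stimulation; lower signal means less secretion.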
# * = called active by the depositor; ? = inconclusive; / = no result shown; [ ] = another dose, or the depositor's remark. Shown are actives, neighbours in structure and some others; about 19% of the full set was active somewhere. Unless noted, the call rests on the fitted dose curve; in most records, active means well fitted curve in the direction sought with a large enough effect; inconclusive means small, poorly fitted or top-dose-only effect, or another doubt; inactive means no such curve, though single readings can be large; an effect the other way counts as inactive or inconclusive. Unless noted, on the % scale 0 is the no-effect control and ±100 the full control effect.
SMILES,DT40 TDP1 no CPT,HT1080-NT tox,ELG1 DNA repair,TDP1 cell CPT,HT1080 IDH1KD tx,IL1B secr inh
CCC(Cc1ccccc1)NC(=O)c1ccc2nc(N3CCC(C)CC3)sc2c1 (centres undefined),10µM*,/,/,21µM*,/,/
COC(=O)c1ccc(/C=N/NC(=S)NCCN2CCOCC2)cc1,6%,6%,-5%,9%,-4%,50
Cc1ccccc1C(=O)NC1(C(F)(F)F)N=C(c2ccccc2)N(Cc2ccccc2)C1=O (centres undefined),23µM*,/,/,23µM*,/,/
Cc1ccnc(NS(=O)(=O)c2cnc(Cl)c(Br)c2)c1,-17%,17%,1%,-24%,20%,-92*
Cc1cc(C)cc(N2C(=O)CCSC23C(=O)N(Cc2ccccc2)c2ccccc23)c1 (centres undefined),5.8µM*,/,/,5.8µM*,/,/
CCn1c(=O)c(C(=O)NNS(=O)(=O)c2ccc(C)cc2)c(O)c2ccccc21,?,-3%,9%,?,-7%,2
CC(C)OCCCNC(=O)CCCn1c(SCC(=O)c2ccc(F)cc2)nc2c(sc3ccccc32)c1=O,-2%,/,/,-7%,/,/
CC(=O)c1ccc(NC(=O)CSc2nc(C)cc(C)c2C(N)=O)cc1,?,6%,?,-19%,4%,28
Cc1cccc(C#CC2=CC(=O)CC(C)(C)C2)c1,10µM*,16%,/,16µM*,0%,/
CCOc1ccc(/C=C(\C#N)C(=O)NC2CC2)c(OCC)c1,-29%,7%,/,3%,0%,-54*
COc1ccc(C(CC(=O)O)NC(=O)c2ccccc2[N+](=O)[O-])cc1 (centres undefined),0%,0%,-3%,-5%,3%,23
CC(C)CN(C(=O)COC(=O)c1nc(Cl)ccc1Cl)c1c(N)n(Cc2ccccc2)c(=O)[nH]c1=O,-8%,-1%,1%,2%,3%,0
O=C(OCC(=O)N1CCCCCC1)c1ccc([N+](=O)[O-])cc1Cl,19%,-1%,9%,1%,12%,4
Cc1ccc(C)c(S(=O)(=O)c2nnn3c2nc(Nc2ccc(C)c(C)c2)c2ccccc23)c1,-5%,/,/,-1%,/,/
COc1ccccc1NC(=O)C1CC(O)CN1C(=O)Oc1ccccc1 (centres undefined),-4%,2%,1%,-13%,0%,8
COc1cnc(-c2ccccn2)nc1Oc1ccc(Cl)c2ccccc12,1.2µM*,-12%,?,1.3µM*,-29%,-10
Cc1[nH]c(-c2ccc(F)cc2)cc1C(=O)N1CCN(c2cccc(Cl)c2)CC1,16µM*,?,4%,-8%,?,-87*
COc1ccc(C2=C(N3CCN(c4cccc(C)c4C)CC3)c3ccccc3C2=O)cc1,?,/,/,16µM*,/,/
O=C(NC(=S)Nc1cccc2cc(O)ccc12)c1ccccc1Br,?,-9%,-20%,?,-17%,-13
CCOc1ccccc1C(=O)N1CCC(n2nnc3cc(C)ccc32)CC1,?,-14%,-11%,?,-1%,-10
COc1ccc(C(=O)/C=C/C(=O)N(CC(=O)NC2CCCCC2)Cc2ccccc2)c(O)c1,2.1µM*,3.7µM*,?,1.5µM*,3.7µM*,-100*
Clc1ccc(C=NN2CCCCCC2)cc1Cl,-22%,14%,/,3%,13%,-5
COc1cccc(C(=O)OCC(=O)N2CCc3ccccc3C2)c1,-9%,-6%,2%,-7%,-1%,20
Cc1cc(N2CCCCC2)n2ncc(-c3ccccc3)c2n1,29µM*,-25%,?,?,-22%,15
O=C(c1ccccc1F)N1CCN(Cc2ccc3c(c2)OCO3)CC1,-25%,1%,?,11%,-17%,-67*
SMILES,DT40 TDP1 no CPT,HT1080-NT tox,ELG1 DNA repair,TDP1 cell CPT,HT1080 IDH1KD tx,IL1B secr inh
CCCCC(CC)C(=O)Nc1cc(C(=O)NCCC)ccc1N1CCC2(CC1)CC(c1cccc(Br)c1)=NO2 (centres undefined),-21%,0%,-4%,-12%,-5%,11
CCOC(=O)c1c(NC(=O)c2ccc(S(=O)(=O)N3CCC(C)CC3)cc2)sc2c1CCN(CC)C2,21µM*,/,/,13µM*,/,/
COc1cccc(Cn2c(=O)c(CCc3ccccc3)nc3cncnc32)c1,?,/,/,-28%,/,/
COc1ccc(-c2csc(C(NC(C)=O)c3ccc(F)c(F)c3)n2)cn1 (centres undefined),?,8%,/,23µM*,-9%,-12
Cn1c(SCc2ccc(F)cc2)nc2ccc(C(=O)NCc3ccccc3)cc21,-20%,/,/,-26%,/,/
CCc1ccc(-c2nc(CS(=O)CC(=O)NCc3ccc4c(c3)OCO4)c(C)o2)cc1 (centres undefined),-28%,0%,3%,-26%,-14%,25
CCCCCCSc1ccc([C@H]2N[C@@](CC(C)C)(C(=O)OC)[C@H]3C(=O)N(C)C(=O)[C@@H]23)cc1OC,18µM*,-15%,?,?,-10%,-53*
O=C(COC(=O)C1CCN(c2ccc(C(F)(F)F)cn2)CC1)Nc1ccc(F)cc1[N+](=O)[O-],-20%,9%,21%,?,7%,34
CNC(=S)N(Cc1ccc(Cl)cc1)Cc1cccs1,16µM*,-5%,-4%,?,-17%,/
CC(C)C(=O)Nc1cccc(NC(=O)c2cc3ccccc3o2)c1,?,1%,?,?,0%,-5
CCCSc1ncnc2c1c(-c1ccccc1)cn2-c1ccccc1OC,21µM*,/,/,?,/,/
Cc1cc(/C=C(\C#N)C(=O)Nc2ccccc2)c(C)n1-c1cccnc1,?,5%,?,?,8%,-76*
CCCNc1c(NC(=O)c2ccc3c(c2)OCO3)c(=O)oc2ccccc12,?,4%,23%,?,7%,27
CC1CCN(CCOCCOc2ccc(Cl)cc2Br)CC1,21µM*,?,-2%,13µM*,?,?
O=C(NCCS(=O)(=O)N1CCN(c2ccccc2F)CC1)c1cccs1,1%,-2%,-14%,-16%,-1%,-4
COc1ccc(-c2c(C)nn(-c3ccccc3)c2N)cc1OC,-26%,2%,?,-6%,-5%,-4
NS(=O)(=O)c1ccc(NC(=O)/C=C/c2cn(-c3ccccc3)nc2-c2cccc(Cl)c2)cc1,29µM*,?,?,?,?,14
